# Screens: PubChem, several laboratories
# This is a sample that favours compounds with a hit; in the whole collection about 2.5% have one here.
# Exocytosis inh: lytic granule exocytosis inhibition; inhibition, % at 10 µM; 360,000 compounds, 0.66% hits; TALL-104 LAMP-1 surface exposure, flow cytometry; cells stimulated with thapsigargin and PMA;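 active means inhibition above about 55%, limit read from the data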
# ABCB6 inh MLPCN: human ABCB6 transporter inhibition; Q9NP58; K562-ABCB6 porphyrin accumulation, flow cytometry, 1 h; active compounds read low; fluorescence ratio to DMSO, % at 10 µM; 360,000 compounds, 0.19% hits; AID 602162;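 active means fluorescence ratio to DMSO below 75%, the collection mean minus 3 SD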;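 further: signal is porphyrin accumulated inside mitochondria; 100% equals median channel fluorescence of DMSO control wells; lower ratio means ABCB6 inhibition with less porphyrin fluorescence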
# Target sequence (Q9NP58 whole entry, looked up): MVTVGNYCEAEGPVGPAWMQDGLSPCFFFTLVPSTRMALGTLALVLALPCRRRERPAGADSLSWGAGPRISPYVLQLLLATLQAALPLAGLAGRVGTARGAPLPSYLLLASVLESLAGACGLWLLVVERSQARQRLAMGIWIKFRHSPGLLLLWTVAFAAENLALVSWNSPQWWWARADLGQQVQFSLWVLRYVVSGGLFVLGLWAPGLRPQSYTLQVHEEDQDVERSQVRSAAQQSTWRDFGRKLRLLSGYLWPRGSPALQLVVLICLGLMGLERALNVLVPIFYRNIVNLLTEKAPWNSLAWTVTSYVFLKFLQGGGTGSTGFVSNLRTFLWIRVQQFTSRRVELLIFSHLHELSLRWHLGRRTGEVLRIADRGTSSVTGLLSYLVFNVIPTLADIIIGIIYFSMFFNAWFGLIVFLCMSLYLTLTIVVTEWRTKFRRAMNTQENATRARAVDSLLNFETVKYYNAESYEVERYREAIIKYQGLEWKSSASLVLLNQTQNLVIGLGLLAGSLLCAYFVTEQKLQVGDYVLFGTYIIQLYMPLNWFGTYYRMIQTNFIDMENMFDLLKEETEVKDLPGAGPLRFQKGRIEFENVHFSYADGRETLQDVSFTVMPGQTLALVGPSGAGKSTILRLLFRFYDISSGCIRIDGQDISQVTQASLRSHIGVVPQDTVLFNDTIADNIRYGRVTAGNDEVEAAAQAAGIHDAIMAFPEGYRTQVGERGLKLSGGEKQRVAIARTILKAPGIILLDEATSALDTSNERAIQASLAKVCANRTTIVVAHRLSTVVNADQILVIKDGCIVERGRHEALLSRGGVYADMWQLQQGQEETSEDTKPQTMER
# PG9 binder: binds the HIV-1 gp120 antibody PG9; TR-FRET gp120-PG9 antibody binding; inhibition, % at 6.7 µM; 360,000 compounds, 0.43% hits; AID 624416; in the data active means inhibition above about 8.5%
# rCAG binder: molecules binding r(CAG) RNA repeats | 370,000 compounds, 1.3% hits | AID 651821 | r(CAG) RNA repeat, TO-PRO-1 dye displacement fluorescence | inhibition, % at 3 µM;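 active means inhibition above the plate cutoff, the mean of all test compounds on that plate plus 3 SD, cut at about 35% in these data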;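 further: 0% = DMSO alone and 100% = 100 µM mitoxantrone as full dye displacement; higher means more dye released from RNA so lower well fluorescence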
# rCAG binder conf: r(CAG) RNA repeat binding, confirmation; shares compounds with rCAG binder; TO-PRO-1 dye displacement fluorescence; inhibition, % at 3 µM; 4,300 compounds, 70% hits;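 active means inhibition above a per-plate cutoff, the mean inhibition of sample wells plus 3 SD, cut at about 35% in these data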;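 further: loss of TO-PRO-1 fluorescence as compound displaces dye from 1x1 AA loop RNA; 0% = DMSO only wells and 100% = 100 µM mitoxantrone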
# DNA CAG counter: disrupts DNA CAG TO-PRO-1 complex, flagging rCAG hits; 4,300 compounds, 94% hits; shares compounds with rCAG binder; inhibition, % at 3 µM; d(CAG) DNA oligo TO-PRO-1 dye displacement, fluorescence;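 active means inhibition above its plate's cutoff, the mean test-well inhibition plus 3 SD, cut at about 4.8% in these data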;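 further: 0% = DNA dye mix with DMSO and 100% = 100 µM mitoxantrone; hits displace the dye from DNA and so lower well fluorescence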
# The depositor's hits bear a star; / = no result shown.
SMILES,Exocytosis inh,ABCB6 inh MLPCN,PG9 binder,rCAG binder,rCAG binder conf,DNA CAG counter
C=CCOc1ccc(/C=C2\SC(=S)N(NS(=O)(=O)c3ccccc3)C2=O)cc1,-5,90,-1,88*,79*,46*
S=c1[nH]nc(-c2ccco2)n1/N=C/c1ccc(Cl)c(Cl)c1,15,99,0,41*,40*,10*
CN(CC(=O)Nc1ccc(F)c(Cl)c1)S(=O)(=O)c1ccc2c(c1)n(C)c(=O)c(=O)n2C,-5,108,-2,2,/,/
CCOC(=O)c1c(NC(=O)C(C)Sc2nnc(C)c(=O)[nH]2)sc2c1CCCC2 (stereo unspecified),-11,97,0,69*,66*,30*
NC(CCc1ccccc1)c1csc(NC(=O)Nc2cccc(C(F)(F)F)c2)n1 (stereo unspecified),49,95,0,40*,22,3
COc1cc(/C=C(\CC(=O)O)c2nc3ccccc3s2)ccc1OCC(=O)Nc1ccccc1F,-1,98,-1,59*,62*,23*
COc1cc(OC)cc(-c2c(C#Cc3ccsc3)c3cc(-c4cc(OC)c(OC)c(OC)c4)ccc3n2C)c1,-3,99,-1,8,/,/
O=C(CCl)Nc1nc(-c2ccco2)c(-c2ccco2)s1,-8,97,-5,14,/,/
CCc1nn(C(C)C(=O)NCc2ccc(Cl)cc2)c(=O)c2cc3occc3n12 (stereo unspecified),-3,106,1,-1,/,/
Cc1ccc(NC(=O)CSc2ncc(S(=O)(=O)c3ccccc3)c(=O)[nH]2)cc1C,-3,97,1,49*,43*,11*
CC(=O)c1ccc(NC(=O)c2cnsn2)cc1,2,93,0,-1,/,/
O=C(O)c1cnc(-c2ccccc2)nc1-c1ccccc1,-8,92,1,1,/,/
O=C(NCCc1c[nH]c2ccccc12)OCc1cn(Cc2cccc(C(F)(F)F)c2)nn1,/,/,/,1,/,/
O=S(=O)(c1cccc(C(F)(F)F)c1)c1ccc(O)cn1,6,98,0,0,/,/
COc1ccccc1NC(=O)C(C)OC(=O)CCCOc1ccccc1 (stereo unspecified),2,94,-1,-6,/,/
COc1ccc(/C=N/NC(=O)c2[nH]c3ccc(Cl)cc3c2-c2ccccc2)c(C(=O)O)c1OC,-17,101,-2,64*,66*,25*
Cc1ccc([C@H]2C(C(=O)O)=CC[C@@H](c3ccc(Cl)cc3)N2S(=O)(=O)c2ccc(C)cc2)cc1,1,105,0,80*,80*,47*
COc1ccc(C2=CC3=C(Br)C(=O)C(C)(OC(=O)c4cccs4)C(=O)C3=CO2)cc1 (stereo unspecified),-7,96,-7,49*,45*,21*
O=C(O)c1ccc(Cl)c(S(=O)(=O)Nc2cccc(C(=O)Nc3cccc(C(F)(F)F)c3)c2)c1,2,106,0,39*,24,7.9*
CN(C)NC(=S)NC1CC2CCC1C2 (stereo unspecified),-2,98,-5,-1,/,/
Cc1ccccc1C(=O)Nc1ccc2c(C#N)c3nc4ccccc4nc3n2c1,6,409,-7,36*,26,14*
COc1ccc(C(=O)Nc2ccccc2NC(=O)c2ccc(OC)cc2)cc1,-2,98,-2,-2,/,/
CCCCN(C(C)=O)c1c(CC)nc2ccc(C(=O)NCCCN(C)C)cn12,1,100,1,0,/,/
COc1cccc(NC(=S)NC2CC(C)CC(C)(C)C2)c1 (stereo unspecified),-3,93,2,2,/,/
O=C(O)c1ccc(-n2c(O)c(C=C3N=c4ccccc4=N3)sc2=S)cc1,23,99,-2,80*,62*,24*
SMILES,Exocytosis inh,ABCB6 inh MLPCN,PG9 binder,rCAG binder,rCAG binder conf,DNA CAG counter
CC1=NN(c2nc(-c3ccc(C)cc3)cs2)C(=O)C1N=Nc1ccccc1O (stereo unspecified),6,125,-1,25,/,/
Cc1ccc2nc(-c3ccco3)c(Cc3ccccc3C(F)(F)F)n2c1,/,/,0,10,/,/
O=C(O)CCC(=O)N1N=C(c2ccc(Br)cc2)CC1c1ccc(Br)cc1 (stereo unspecified),9,96,-2,38*,51*,14*
CCSc1nc(-c2ccco2)ccc1C#N,1,111,0,56*,11,8.6*
Nc1nnn(CC(=O)N/N=C/c2cccc(Cl)c2)n1,-8,93,-1,-2,/,/
C[C@H](CO)N1C[C@H](C)[C@@H](CN(C)C(=O)NC2CCCCC2)Oc2ccc(NS(=O)(=O)c3ccc(F)cc3)cc2C1=O,-2,99,-1,-5,/,/
Cc1cccc(S(=O)(=O)Nc2nc3ccccc3nc2Nc2cccc(C(=O)O)c2)c1,3,97,8,53*,57*,20*
COC(=O)CCCn1cc(CN2CC(N3CCCC3)CS2(=O)=O)nn1 (stereo unspecified),3,102,3,1,/,/
COC(=O)c1cccc(CSc2nc(-c3ccccc3)c(C#N)c(=O)[nH]2)c1,-7,102,0,75*,63*,23*
COCCn1c(SCC(=O)N2CC(=O)Nc3ccccc32)nc2ccccc21,6,79,-2,1,/,/
Cc1ccc(C2(c3ccc(C)cc3)CC2C(=O)Nc2ccc([N+](=O)[O-])cc2O)cc1 (stereo unspecified),32,95,0,66*,62*,29*
O=C(O)c1ccccc1C(=O)N1N=C2/C(=C/c3cccc([N+](=O)[O-])c3)CCCC2C1c1cccc([N+](=O)[O-])c1 (stereo unspecified),-1,92,0,52*,73*,30*
O=C(N/N=C/C(Cl)=C/c1ccc([N+](=O)[O-])cc1)C(=O)Nc1ccccc1C(=O)O,-8,97,0,52*,46*,19*
COc1ccc(Cn2c(O)c(C=Nc3ccc(OC)cc3)c3ccccc3c2=O)cc1,0,97,1,2,/,/
Cc1cc(NS(=O)(=O)c2ccc(NC(=O)C(C)Oc3cc(C)c(Cl)c(C)c3)cc2)no1 (stereo unspecified),11,100,-2,69*,66*,28*
CCOc1cc(/C=C(/NC(C)=O)C(=O)O)cc(Cl)c1OCc1cccc(Br)c1,-3,93,1,44*,33,5.5*
COc1ccc(OCC(=O)NC(=S)Nc2ccc(S(=O)(=O)Nc3cc(OC)nc(OC)n3)cc2)cc1,-2,101,-3,52*,53*,20*
O=C(O)c1cccc(-n2c(O)c(C=C3N=c4ccccc4=N3)sc2=S)c1,48,106,-2,81*,64*,22*
COC(=O)[C@]12C[C@H](CC(=O)NCCc3ccccc3OC)C(=O)N(Cc3ccc(Cl)cc3Cl)C1=C[C@H](COCc1ccccc1)O[C@@H]2C,/,/,/,11,/,/
